Compound activity (PubChem BioAssay)
FBPA coupling cs – qHTS Assay for Inhibitors of Fructose-1,6-bisphosphate Aldolase from Giardia Lamblia: Coupling assay counterscreen; coupling enzyme system counterscreen, AmpLite Red fluorescence; activity change, negative = inhibition, % at 58.2 µM, hits read low; 290,000 tested, 0.67% active; AID 2472, 2010; in the data active = activity change below about -30%
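First, compound is pin-transferred into glyceraldehyde-3-phosphate coupling-enzyme reagent at 57.5 uM final and held 10 min at RT. Next, substrate, coupling system and AmpLite Red are added. After 20 min RT, fluorescence (525/598 nm) is read.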
Tau fibril ThT – qHTS for Inhibitors of Tau Fibril Formation, Thioflavin T Binding. 270,000 tested, 2.1% active. recombinant tau K18 P301L, heparin-induced fibrillization, ThT fluorescence. Microtubule-associated protein tau (Homo sapiens), P10636. Potency, µM (top dose mostly 57.4 µM), usual class: inhibitors. AID 1460, 2008; also: nearly all actives have a fitted effect of over 55% in size
Target sequence (P10636 561-689 P618L limits assumed): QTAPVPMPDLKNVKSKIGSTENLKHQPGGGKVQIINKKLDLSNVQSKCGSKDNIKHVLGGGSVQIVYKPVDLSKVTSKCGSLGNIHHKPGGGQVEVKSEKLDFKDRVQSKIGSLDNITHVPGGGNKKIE
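Heparin-induced fibrillization of the P301L-mutant K18 repeat-domain fragment of human tau was followed by ThT binding in quantitative high-throughput format.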
Tau fluor cs – Counterscreen qHTS for Inhibitors of Tau Fibril Formation, Fluorescence Polarization | AID 1463, 2008 | 280,000 tested, 0.93% active | Potency, µM (doses to about 57.7 µM) | tau K18 P301L Alexa594 fluorescence, heparin fibrillization; also: nearly all actives have a fitted effect of over 55% in size
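Human tau K18 P301L (15 uM unlabeled, 0.24 uM Alexa 594-labeled) in 100 mM sodium acetate pH 7 with 20 uM heparin, 6 hr at 37 C. ThT 30 uM added, 1 hr ambient; Alexa 594 FP and total fluorescence read at 555/632 nm.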
Tau FP inhib – qHTS for Inhibitors of Tau Fibril Formation, Fluorescence Polarization; Microtubule-associated protein tau (Homo sapiens), P10636; K18 P301L tau heparin fibrillization, Alexa594 FP, 6 h; Potency, µM (titrated, usually from 57.7 µM), most hits filed as inhibitors; 280,000 tested, 0.39% active; also: nearly all actives have a fitted effect of over 55% in size
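Compound effects on tau fibrillization are measured by Alexa 594 fluorescence polarization (ex 555, em 632 nm). K18 P301L tau is used at 15 uM with 0.24 uM labeled tracer, and 20 uM heparin induces aggregation over 6 hr at 37 C.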
Hits are given with their value; [ ] = another dose, or the depositor's remark. A selection: hits, their analogues and other compounds. The true share with any hit is near 2.7%. Unless noted, calls follow the shape of the dose curve; as a rule, active = well fitted curve in the direction sought with a large enough effect; inconclusive = small, poorly fitted or top-dose-only effect, or another doubt; inactive = no such curve, though single readings can be large; an effect the other way counts as inactive or inconclusive.

What do the screens show for `Cc1c(Nc2cc(Cl)c3nonc3c2[N+](=O)[O-])c(=O)n(-c2ccccc2)n1C`?
FBPA coupling cs: inactive; Tau fibril ThT: 4µM; Tau fluor cs: 10µM[quencher]; Tau FP inhib: inconclusive

Results for COc1cccc2[nH]c(C(=O)NN)c(N)c12 ?
FBPA coupling cs: inactive; Tau fibril ThT: 28µM; Tau fluor cs: inconclusive; Tau FP inhib: inconclusive

How did O=C(NN1C(=O)/C(=C/C=C/c2ccco2)SC1=S)c1ccccc1O do in these assays?
FBPA coupling cs: inactive; Tau fibril ThT: 7.08µM; Tau fluor cs: inconclusive; Tau FP inhib: inconclusive

Results for COc1ccc(C(=O)N2CCC3(CCCN(C(=O)NC(C)C)C3)CC2)cc1 ?
FBPA coupling cs: inactive

Results for O=S(=O)(c1ccc(Cl)nc1)N1CCCc2ccccc21 ?
FBPA coupling cs: -33; Tau fibril ThT: inactive; Tau fluor cs: inactive; Tau FP inhib: inactive

What do the screens show for `COC(=O)C1=C(C)N(CCc2c[nH]c3ccccc23)C(=O)/C1=C\N(C)C`?
FBPA coupling cs: inactive; Tau fibril ThT: 14µM; Tau fluor cs: inconclusive; Tau FP inhib: inactive

Results for O=c1[nH]c2ccccc2c(O)c1-[n+]1ccccc1 ?
FBPA coupling cs: inactive; Tau fibril ThT: inactive; Tau fluor cs: inactive; Tau FP inhib: inactive

How did COC(=O)c1cccc(NC(=S)Nc2ccc(Cl)c(Cl)c2)c1 do in these assays?
FBPA coupling cs: inactive; Tau fibril ThT: inactive; Tau fluor cs: 20µM[quencher]; Tau FP inhib: inconclusive

What do the screens show for `COc1ccccc1C(=O)N(Cc1ccco1)Cc1ccccc1F`?
Tau fibril ThT: inconclusive; Tau fluor cs: inactive; Tau FP inhib: inactive

Results for CC1CCN(S(=O)(=O)c2cc3c4c(c2)CC(=O)N4CCC3)CC1 ?
Tau fibril ThT: inactive; Tau fluor cs: inactive; Tau FP inhib: inconclusive

How did COc1ccc(NC(=O)c2c(NC(=O)C(F)(F)F)sc3c2CCCCC3)cc1 do in these assays?
Tau fibril ThT: 15.8µM; Tau fluor cs: inconclusive; Tau FP inhib: inactive

Results for CC[C@H](C)C(=O)O[C@H]1C[C@@H](C)C=C2C=C[C@H](C)[C@H](CC[C@@H]3C[C@@H](O)CC(=O)O3)[C@H]21 ?
FBPA coupling cs: -47; Tau fibril ThT: inconclusive; Tau fluor cs: inactive; Tau FP inhib: inactive

Results for CCOC(=O)/C=C(\C)Sc1cc(O)c2ccccc2c1O ?
FBPA coupling cs: -86; Tau fibril ThT: 1.8µM; Tau fluor cs: inconclusive; Tau FP inhib: 4.5µM

Results for O=C(CCCSc1ccccc1)Nc1nc(-c2ccco2)c(-c2ccco2)s1 ?
FBPA coupling cs: inactive; Tau fibril ThT: inconclusive; Tau fluor cs: inconclusive; Tau FP inhib: inactive

Results for CCCC[C@H](NC(=O)[C@H](CC(C)C)NC(=O)CNC(=O)[C@@H](NC(=O)[C@H](Cc1ccccc1)NC(=O)[C@H](CO)NC(=O)[C@@H](N)CC(=O)O)C(C)C)C(N)=O ?
FBPA coupling cs: inactive

Results for COc1ccc(/C=C2\CCCC(C(=O)C(F)(F)F)=C2O)cc1 ?
FBPA coupling cs: inactive; Tau fibril ThT: inconclusive; Tau fluor cs: inactive; Tau FP inhib: inactive

What do the screens show for `COc1cccc(N=Nc2c(=O)[nH]n3c(=O)cc(C)[nH]c23)c1`?
FBPA coupling cs: inactive; Tau fibril ThT: 16µM; Tau fluor cs: inactive; Tau FP inhib: inactive

What do the screens show for `CCOc1ccc(NC(=O)Cn2c(=O)c(CNc3ccc(OC)cc3)cc3ccc(OC)cc32)cc1`?
Tau fibril ThT: inconclusive; Tau fluor cs: 20µM[quencher]; Tau FP inhib: inconclusive

What do the screens show for `CC[N+]1(C)C2CCC1CC(OC(=O)[C@H]1CCC(C(=O)OC3CC4CCC(C3)[N+]4(C)CC)(c3ccccc3)c3ccccc31)C2` (stereo partly drawn)?
Tau fibril ThT: inactive; Tau fluor cs: inactive; Tau FP inhib: inactive

What do the screens show for `Cn1c(/N=C/c2cccs2)nc2ccccc21`?
FBPA coupling cs: inactive; Tau fibril ThT: inactive; Tau fluor cs: inactive; Tau FP inhib: inactive
